Test results taken from PubChem BioAssay AID2685 (National Center for Advancing Translational Sciences (NCATS), 2010).
The campaign covered roughly 320,000 compounds. About 2,100 (0.66%) were called active. About 53% were inconclusive and are not listed. The call rests on the fitted dose curve; in most records, active means well fitted inhibition curve with a large enough effect in the signal ratio, with a control signal flat (not every such curve was filed as active); inconclusive means small, poorly fitted or top-dose-only effect, or effect the other way, or a change in a side signal; inactive means flat fitted curve, though single readings scatter; the % refers to the signal ratio. Many of the other results were omitted from the sample, so actives are more common in it than they were.

Assay: qHTS Assay for Lipid Storage Modulators in Drosophila S3 Cells;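 on cell number change: cells counted by Cell Tracker Red CMTPX staining in the red channel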; on lipid storage change, negative = inhibition: on the % scale 0 is the no-effect control and ±100 the full control effect
Conditions: BODIPY lipid droplet fluorescence, 18-24 h, cells fed with added oleic acid; cell number change: measured here: cell count max response; series mostly up to 46.1 µM; lipid storage change, negative = inhibition: at the top concentration
Method in brief: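 Drosophila S3 cells got compounds at several concentrations plus oleic acid (400 uM solution). Laser-scanning cytometry with 488 nm excitation read lipid droplets at 500-530 nm and cells at 575-640 nm. Percent activity was relative to 20 uM Triacsin C.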
Potency means the concentration at half of the fitted maximal effect.

Q: With Cc1c(OC(C)C(=O)N[C@H](C(=O)O)c2ccccc2)ccc2c3c(c(=O)oc12)CCCC3 (some centres undefined) as the molecule, how does the “outcome” value read?
A: Its value is “inactive”.

Q: What about the cell number change of the same molecule?
A: Its cell number change is -8.43%.

Q: With CCOC(=O)C1CCN(C(c2cccc(F)c2)c2sc3nc(C)nn3c2O)CC1 (centres undefined) as the molecule, how does the “outcome” value read?
A: The value was “inactive”.

Q: And the cell number change?
A: The cell number change was 9.03%.

Q: With CCOc1ccc(N(CC(=O)NC2CCCC2)S(=O)(=O)c2ccccc2)cc1 as the molecule, how does the Potency read?
A: Its Potency is 2.59 µM (active).

Q: What about the cell number change of the same molecule?
A: Its cell number change is -7.14%.

Q: With O=C(CCN1CCOCC1)N1CCCC(Nc2ccc(F)cc2)C1 (centres undefined) as the molecule, how does the “outcome” value read?
A: The value was “inactive”.

Q: What does the source list for COc1ccccc1N(CC(=O)Nc1cccnc1)S(=O)(=O)c1ccccc1?
A: lipid storage change, negative = inhibition: -19% (inactive); cell number change: -18%

Q: What does the source list for Cc1c(C(=O)NCCSCc2ccccc2)cccc1[N+](=O)[O-]?
A: lipid storage change, negative = inhibition: 15.3% (inactive); cell number change: -1.45%

Q: For CC(=O)Nc1ccc(NC(=O)c2cc(-n3cnnc3)ccc2Cl)cc1, which “outcome” value is on record?
A: Its value is “inactive”.

Q: Which results are given for CN(CC(=O)Nc1ccccc1F)S(=O)(=O)c1ccc2c(c1)n(C)c(=O)c(=O)n2C?
A: lipid storage change, negative = inhibition: -11.1% (inactive); cell number change: 1.35%

Q: What does the source list for O=S(=O)(NC(=NCCc1ccc(Cl)cc1)c1ccccc1Cl)c1cccs1?
A: lipid storage change, negative = inhibition: -10.9% (inactive); cell number change: 1.69%

Q: For CCCS(=O)(=O)C/C(N)=N/OC(=O)c1ccccc1Cl, which “lipid storage change, negative = inhibition” value is on record?
A: Its value is 6.02% (inactive).

Q: What about the cell number change of the same molecule?
A: The cell number change was -2.12%.

Q: Which results are given for O=C(O)[C@H]1CCCC[C@H]1C(=O)NCCc1ccccc1?
A: lipid storage change, negative = inhibition: 19.1% (inactive); cell number change: 7.81%

Q: For O=C(COc1ccc([N+](=O)[O-])cc1)Nc1cc(C(=O)O)cc(C(=O)O)c1, which “lipid storage change, negative = inhibition” value is on record?
A: Its value is -3.27% (inactive).

Q: What about the cell number change of the same molecule?
A: The cell number change was 11.2%.

Q: Which “lipid storage change, negative = inhibition” value does the source give for Cc1cc(Br)ccc1NC(=O)CNC(=O)CSc1ncccn1 here?
A: Its value is -5.9% (inactive).

Q: And the cell number change?
A: Its cell number change is -9.9%.

Q: With CCOC(=O)C1CCN(S(=O)(=O)c2ccc(-c3ccccn3)s2)CC1 as the molecule, how does the “outcome” value read?
A: Its value is “inactive”.

Q: And the cell number change?
A: Its cell number change is 18.1%.

Q: With O=C(NCCN1CCOCC1)c1cccn2c(=O)c3c4c(sc3nc12)CCCC4 as the molecule, how does the “lipid storage change, negative = inhibition” value read?
A: The value was 15.8% (inactive).

Q: And the cell number change?
A: The cell number change was -12.5%.

Q: Which “lipid storage change, negative = inhibition” value does the source give for COc1cccc(CNC(=O)CN(C)S(=O)(=O)c2ccc3c(c2)c(=O)n(C)c(=O)n3C)c1 here?
A: Its value is -17.1% (inactive).

Q: And the cell number change?
A: Its cell number change is -15.3%.

Q: Which “lipid storage change, negative = inhibition” value does the source give for COc1ccc(N(CC(=O)Nc2ccc(OC)cc2OC)S(=O)(=O)c2ccccc2)cc1 here?
A: The value was 2.51% (inactive).

Q: And the cell number change?
A: Its cell number change is -4.04%.

Q: For COc1ccc(C(=O)N(CCc2ccccc2)Cc2cccs2)c(OC)c1, which Potency is on record?
A: Its Potency is 13 µM (active).

Q: And the cell number change?
A: The cell number change was -11.1%.

Q: Which “lipid storage change, negative = inhibition” value does the source give for CCc1ccccc1NC(=O)CN(c1ccc(OC)cc1OC)S(=O)(=O)c1ccccc1[N+](=O)[O-] here?
A: The value was 8.89% (inactive).

Q: And the cell number change?
A: The cell number change was -4.08%.

Q: Which results are given for Cc1ccc(S(=O)(=O)N2CCC(C(=O)NCCc3ccccc3)CC2)cc1?
A: Potency: 23.1 µM (active); cell number change: -12.9%

Q: For CC(=O)NC(CC(=O)OC(C)C(=O)Nc1ncc(Cl)cc1Cl)c1ccccc1 (centres undefined), which “lipid storage change, negative = inhibition” value is on record?
A: Its value is 6.11% (inactive).

Q: Which results are given for O=C(CN(c1ccc(F)cc1)S(=O)(=O)c1ccccc1)NC1CC2CCC1C2 (centres undefined)?
A: lipid storage change, negative = inhibition: 0.0182% (inactive); cell number change: 10.7%

Q: For Cc1cc(CN2CCCC(N3CCc4ccccc4C3)C2)cc(C)c1O (centres undefined), which “lipid storage change, negative = inhibition” value is on record?
A: Its value is 15.7% (inactive).

Q: And the cell number change?
A: The cell number change was -2.22%.

Q: What does the source list for Cc1ccccc1C1c2[nH]c3ccccc3c2C[C@H]2C(=O)N(C3CC3)CC(=O)N12 (some centres undefined)?
A: lipid storage change, negative = inhibition: 1.27% (inactive); cell number change: -3.81%

Q: Which “lipid storage change, negative = inhibition” value does the source give for CCc1ccc(CN2CCCC(CCC(=O)N3CCN(c4ccccn4)CC3)C2)o1 (centres undefined) here?
A: The value was 9.3% (inactive).

Q: And the cell number change?
A: Its cell number change is 5.55%.

Q: Which results are given for Cc1cc(-n2cnnn2)cc(C)c1S(=O)(=O)N(C)c1ccccc1?
A: Potency: 10.3 µM (active); cell number change: 1.61%

Q: Which “lipid storage change, negative = inhibition” value does the source give for COc1ccc(N(CC(=O)NCc2ccco2)S(=O)(=O)c2ccccc2)cc1 here?
A: The value was -11.1% (inactive).

Q: And the cell number change?
A: The cell number change was 3.25%.

Q: With CCCCSc1nc2sc3c(c2c(=O)n1-c1ccc(C)cc1)CCN(C)C3 as the molecule, how does the “lipid storage change, negative = inhibition” value read?
A: The value was -30% (inactive).

Q: What about the cell number change of the same molecule?
A: The cell number change was 14.8%.

Q: Which results are given for COc1ccc(N2CCN(CC(O)COc3cc(C)ccc3C)CC2)cc1 (centres undefined)?
A: lipid storage change, negative = inhibition: -4.06% (inactive); cell number change: -17%

Q: Which “lipid storage change, negative = inhibition” value does the source give for O=[N+]([O-])c1cccc(C(=S)N2CCCC2)c1 here?
A: The value was 9.9% (inactive).

Q: What about the cell number change of the same molecule?
A: The cell number change was 3.41%.

Q: For CCC1=Nc2ccccc2-c2nnc(SC)nc2O1, which “outcome” value is on record?
A: The value was “inactive”.

Q: For O=C(c1cc(COc2ccccc2)on1)N1CCCC(OCc2cccnc2)C1 (centres undefined), which Potency is on record?
A: The Potency was 1.03 µM (active).

Q: Which Potency does the source give for CN1CCC(N2CCCC(C(=O)O)C2)CC1 (centres undefined) here?
A: Its Potency is 6.51 µM (active).

Q: And the cell number change?
A: The cell number change was 6.8%.

Q: Which results are given for COc1ccc(NC(=O)CN(c2ccc([N+](=O)[O-])cc2)S(=O)(=O)c2ccccc2)c(OC)c1?
A: outcome: inactive; cell number change: -1.88%

Q: Which results are given for Cc1nc2c(C(=O)N3CCOCC3)cnn2c(C)c1Cc1ccc(Cl)cc1?
A: lipid storage change, negative = inhibition: -11.2% (inactive); cell number change: -21.6%

Q: Which results are given for CC(C)(C)c1ccc(-n2ncc3c2CCCC3NC(=O)CCCn2cncn2)cc1 (centres undefined)?
A: lipid storage change, negative = inhibition: 8.93% (inactive); cell number change: 14.9%

Q: Which “outcome” value does the source give for CCC(O)C1CCN(C(=O)c2cc(COc3ccc4ncccc4c3)on2)CC1 (centres undefined) here?
A: The value was “inactive”.

Q: With Cc1ccc(NC(=O)CN(C)S(=O)(=O)c2ccc3c(c2)n(C)c(=O)c(=O)n3C)c(C)c1 as the molecule, how does the “lipid storage change, negative = inhibition” value read?
A: The value was 17.5% (inactive).

Q: And the cell number change?
A: The cell number change was 25.1%.

Q: With CCOC(=O)C1(Cc2ccccc2C(F)(F)F)CCN(C2CCN(C(C)=O)CC2)CC1 as the molecule, how does the “outcome” value read?
A: Its value is “inactive”.

Q: What about the cell number change of the same molecule?
A: Its cell number change is 11.4%.

Q: With CC(=O)Nc1ccc(S(=O)(=O)NNC(=O)CCC(=O)Nc2cc(C)ccc2C)cc1 as the molecule, how does the Potency read?
A: The Potency was 2.31 µM (active).

Q: And the cell number change?
A: The cell number change was 1.21%.

Q: Which “lipid storage change, negative = inhibition” value does the source give for Cc1[nH]c2ccccc2c1C(c1ccccn1)N1CCC(C(N)=O)CC1 (centres undefined) here?
A: Its value is 10.3% (inactive).

Q: What about the cell number change of the same molecule?
A: Its cell number change is -13.7%.

Q: With COc1cccc(C(=O)Nc2ccc(C3CC3(Cl)Cl)cc2)c1 (centres undefined) as the molecule, how does the lipid storage change, negative = inhibition read?
A: Its lipid storage change, negative = inhibition is 15.6% [at 9.22 µM] (inactive).

Q: Which “outcome” value does the source give for CCOC(=O)COc1ccc2c(c1)c(C(C)=O)c(C)n2-c1ccc(OC)cc1 here?
A: The value was “inactive”.

Q: Which results are given for Cc1ccc(S(=O)(=O)N(CC(=O)N2CCCCC2)c2cccc(C)c2)cc1?
A: lipid storage change, negative = inhibition: -5.81% (inactive); cell number change: -21.5%

Q: Which results are given for O=C(c1ccc(OC2CCN(CCc3ccccc3)CC2)cc1)N1CCCC(CO)C1 (centres undefined)?
A: lipid storage change, negative = inhibition: 12.8% (inactive); cell number change: 4.02%

Q: For CCCn1c(=O)c2sccc2n2c(CCCC(=O)NCc3ccco3)nnc12, which Potency is on record?
A: The Potency was 29.1 µM (active).

Q: And the cell number change?
A: Its cell number change is -3.77%.
